Bioassay records deposited in PubChem BioAssay by National Center for Advancing Translational Sciences (NCATS).
Compounds with a hit are over-represented: about 3.4% of the library has one in this group of screens.
KAT2A inh = inhibitors of human GCN5L2 histone acetyltransferase; Potency, µM (series often up to 58.9 µM), without a hit: at the highest dose activity change, negative = inhibition, most hits filed as inhibitors; Q92830; hit rate 0.21% among 390,000; GCN5L2 HAT assay, ThioGlo1 CoA-SH fluorescence; further: on the % scale 0 is the no-effect control and ±100 the full control effect
Target sequence (Q92830 whole entry, looked up): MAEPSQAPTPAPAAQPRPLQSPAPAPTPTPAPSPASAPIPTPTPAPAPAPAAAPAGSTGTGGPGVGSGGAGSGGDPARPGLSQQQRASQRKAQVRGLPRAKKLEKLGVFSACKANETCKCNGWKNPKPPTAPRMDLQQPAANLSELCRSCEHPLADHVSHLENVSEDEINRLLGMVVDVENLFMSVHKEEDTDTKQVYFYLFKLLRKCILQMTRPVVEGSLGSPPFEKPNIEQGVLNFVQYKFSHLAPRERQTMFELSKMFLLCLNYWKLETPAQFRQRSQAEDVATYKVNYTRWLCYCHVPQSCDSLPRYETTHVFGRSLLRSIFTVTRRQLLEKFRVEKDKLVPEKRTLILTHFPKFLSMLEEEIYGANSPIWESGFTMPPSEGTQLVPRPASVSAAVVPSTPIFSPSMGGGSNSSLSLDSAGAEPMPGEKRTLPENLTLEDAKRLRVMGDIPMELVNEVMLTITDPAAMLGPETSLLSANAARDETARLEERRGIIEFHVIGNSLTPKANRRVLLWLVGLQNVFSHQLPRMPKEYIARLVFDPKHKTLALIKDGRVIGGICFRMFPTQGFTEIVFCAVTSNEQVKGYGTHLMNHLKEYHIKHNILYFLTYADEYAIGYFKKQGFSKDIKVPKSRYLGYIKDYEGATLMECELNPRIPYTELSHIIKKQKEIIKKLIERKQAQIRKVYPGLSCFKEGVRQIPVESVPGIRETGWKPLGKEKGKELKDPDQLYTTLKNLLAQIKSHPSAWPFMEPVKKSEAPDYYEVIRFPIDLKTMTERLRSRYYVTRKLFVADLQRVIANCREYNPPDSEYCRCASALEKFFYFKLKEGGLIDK
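Free CoA generated was detected with ThioGlo1 (50uM) fluorescence at Ex340nm/Em540nm, read immediately and after 20 min at room temperature. Enzyme, 20 nM in HEPES pH 7.5 buffer, saw compounds 15 min before adding 75uM H3(1-25) peptide and 70uM acetyl-CoA.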
GLS inhibitor = blocks human kidney-isoform glutaminase activity | O94925 | hit rate 0.21% among 410,000 | GLS enzymatic activity, qHTS titration | Potency, µM (top dose mostly 45.5 µM), without a hit: top-dose activity change, negative = inhibition, actives largely listed as inhibitors | AID 624170; further: on the % scale 0 is the no-effect control and ±100 the full control effect
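Compounds were pin-transferred onto hKGA, after which L-glutamine (1 mM solution) and a detection mix of glutamate oxidase, HRP and Amplex Red were added. Initial and 30 min RT fluorescence reads were collected.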
PLK1 PBD block = blocks phosphopeptide binding to human PLK1 polo-box domain. Potency, µM, inactives show max response, negative = inhibition, hits mostly inhibitors. hit rate 2.8% among 360,000. Plk1 PBD binding of FITC phosphopeptide, fluorescence polarization. AID 720504; further: series mostly up to about 57 µM; on the % scale 0 is the no-effect control and ±100 the full control effect; nearly all actives have a fitted effect of over 65% in size
Mito fusion act = mitochondrial division inhibition or fusion activation; S. cerevisiae fusion-defective mutant growth rescue, CellTiterGlo 48 h; Potency, µM (highest dose often 46.1 µM), for inactives: at the top dose growth rescue (activation), most hits filed as activators; hit rate 0.23% among 320,000; further: % of control where 0% means no effect; nearly all actives have a fitted effect of over 45% in size
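Luminescent cell viability in 1536-well qHTS format served as the measure of rescued growth in ts fusion-mutant S. cerevisiae cultured on non-fermentable YPEG for 48 hours at 37C.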
PKM2 activator = PKM2 (human) enzyme activation; P14618; purified PKM2, Kinase-Glo ATP luminescence, activation; response scale: 0% is enzyme alone, no compound; Potency, µM (highest dose often 57.5 µM), inactives show at the top dose activation, actives largely listed as activators; hit rate 0.34% among 260,000; AID 1631; further: on the % scale 0 is the no-effect control and ±100 the full control effect; nearly all actives have a fitted effect of over 55% in size
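hPK-M2, >95% pure; 0.1 mM ADP / 0.5 mM PEP final; imidazole pH7.2 buffer w/ 7 mM MgCl2, 50 mM KCl; 1 h RT; Kinase-Glo lum. Intermediate enzyme activity for dual inhibitor/activator qHTS.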
VDR inh = inhibitors of human vitamin D receptor. P11473. VDR-SRC2-3 peptide fluorescence polarization, 2 h. Potency, µM, for the others: max response, negative = inhibition, usual class: inhibitors. hit rate 0.93% among 400,000. AID 504847; further: on the % scale 0 is the no-effect control and ±100 the full control effect
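Measured by FP: displacement of SRC2-3 coactivator peptide from VDR by library compounds, following a two-hour ambient incubation.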
Starred values were filed as active, the others as inactive. The call rests on the fitted dose curve; in most records, active means well fitted curve in the direction sought with a large enough effect; inconclusive means small, poorly fitted or top-dose-only effect, or another doubt; inactive means no such curve, though single readings can be large; an effect the other way counts as inactive or inconclusive. Potency means the concentration at half of the fitted maximal effect.

What do the screens show for `Cc1ccc(N=Nc2ccc3ccccc3c2O)cc1`?
KAT2A inh: 2%; GLS inhibitor: -16%; PLK1 PBD block: inconclusive; Mito fusion act: -2%; PKM2 activator: -14%; VDR inh: 10%

Results for CCCCCC1Nc2cc(C(F)(F)F)c(S(N)(=O)=O)cc2S(=O)(=O)N1 (stereo not drawn) ?
GLS inhibitor: 1%

How did COC(=O)c1cccc(N2CCCC2=O)c1 do in these assays?
KAT2A inh: 42%; GLS inhibitor: 2%; PLK1 PBD block: -10%; Mito fusion act: -3%; PKM2 activator: -3%; VDR inh: 2%

How did COc1ccc(C(=O)N2C=Cc3ccccc3C2C#N)cc1 (stereo not drawn) do in these assays?
GLS inhibitor: -6%; PLK1 PBD block: 1%

What do the screens show for `COc1cccc(/C=C2/SC(=S)N(CC(=O)Nc3nccs3)C2=O)c1`?
VDR inh: 0%

What do the screens show for `Cc1ccc2c(c1)sc1nc(=O)ccn12`?
KAT2A inh: 4%; GLS inhibitor: 17%; PLK1 PBD block: 15µM*; Mito fusion act: -3%; PKM2 activator: 8%; VDR inh: -27%

How did CCOc1ccc(C(=O)N2CCc3ccccc32)cc1OCC do in these assays?
KAT2A inh: -17%; GLS inhibitor: -3%; PLK1 PBD block: -11%; Mito fusion act: 2%; PKM2 activator: 3%; VDR inh: -22%

Results for CCN(CC)c1nc2c(S(=O)(=O)c3cccc(Cl)c3)nnn2c2ccsc12 ?
KAT2A inh: -15%; GLS inhibitor: -6%; VDR inh: -8%

What do the screens show for `COc1ccc([C@H]2CC(=O)C=C(c3cccc4c3Oc3ccccc3S4)C2)cc1OC`?
KAT2A inh: -8%; GLS inhibitor: -6%; PLK1 PBD block: 1%; Mito fusion act: 18%; VDR inh: 4%

What do the screens show for `O=C1OCCC1Sc1nnc(-c2ccc(O)cc2)o1` (stereo not drawn)?
KAT2A inh: -3%; GLS inhibitor: -1%; PLK1 PBD block: 27µM*; Mito fusion act: -5%; PKM2 activator: -1%; VDR inh: 11%

What do the screens show for `O=C(c1ccc2c(c1)OCO2)N1CCN(S(=O)(=O)c2ccc(Cl)cc2)CC1`?
KAT2A inh: -7%; GLS inhibitor: 7%; PLK1 PBD block: -4%; Mito fusion act: -2%; PKM2 activator: 5%; VDR inh: 4%

How did COc1ccccc1CNC(=O)CCNS(=O)(=O)c1ccc2c(c1)oc(=O)n2C do in these assays?
KAT2A inh: -15%; GLS inhibitor: 4%; PLK1 PBD block: 13%; Mito fusion act: 0%; VDR inh: 8%

What do the screens show for `Cc1ccc(-n2c(=S)[nH]c3sc4c(c3c2=O)CCc2ccccc2-4)cc1`?
KAT2A inh: 1%; GLS inhibitor: 11%; PLK1 PBD block: 30µM*; Mito fusion act: 2%; PKM2 activator: -13%; VDR inh: -20%

Results for c1ccc2c(c1)N1CCCN=C1N2CCN1CCCCC1 ?
KAT2A inh: -5%; GLS inhibitor: 1%; PLK1 PBD block: 27µM*; Mito fusion act: -8%; PKM2 activator: -11%; VDR inh: -12%

What do the screens show for `O=S(=O)(O)c1cc(O)c2c(O)c(N=Nc3cc(Cl)ccc3O)c(S(=O)(=O)O)cc2c1`?
KAT2A inh: -11%; GLS inhibitor: 25%; PLK1 PBD block: 24µM*; Mito fusion act: -26%; VDR inh: inconclusive

How did COc1cc(/C=C(\C#N)C(=O)Nc2ccc(C)cc2)ccc1OCc1cc(=O)n2nc(C)sc2n1 do in these assays?
KAT2A inh: -1%; GLS inhibitor: -4%; VDR inh: -14%

What do the screens show for `O=C(O)/C=C/c1ccc([N+](=O)[O-])o1`?
KAT2A inh: -8%; GLS inhibitor: 11µM*; PLK1 PBD block: inconclusive; Mito fusion act: -4%; PKM2 activator: -5%; VDR inh: 2%

Results for COc1ccc(CNC(=O)c2ccc3c(c2)NC(=O)C(C)S3)cc1 (stereo not drawn) ?
KAT2A inh: -10%; GLS inhibitor: -3%; PLK1 PBD block: 13µM*; Mito fusion act: 2%; PKM2 activator: 4%; VDR inh: inconclusive

How did Cn1cnc(C(=O)N2CCc3ccccc3C2)c1C(=O)N1CCc2ccccc2C1 do in these assays?
KAT2A inh: inconclusive; GLS inhibitor: 5%; PLK1 PBD block: 21µM*; VDR inh: -17%

Results for c1ccc(CNc2ncncc2-c2ccoc2)cc1 ?
KAT2A inh: -13%; VDR inh: 50µM*

How did COc1ccc(OCC(=O)N2CCN(S(=O)(=O)c3ccccc3[N+](=O)[O-])CC2)cc1 do in these assays?
KAT2A inh: -13%; GLS inhibitor: 0%; PLK1 PBD block: 1%; Mito fusion act: -6%; PKM2 activator: 7.9µM*; VDR inh: -15%

How did CC1(C)S[C@@H]2[C@H](NC(=O)COc3ccccc3)C(=O)N2[C@H]1C(=O)O do in these assays?
KAT2A inh: -2%; GLS inhibitor: 9%; VDR inh: 8%

Results for O=C(O)C(Cc1ccccc1)N1C(=O)/C(=C/c2cccnc2)SC1=S (stereo not drawn) ?
KAT2A inh: -9%; GLS inhibitor: 0%; PLK1 PBD block: 0%; Mito fusion act: 1%; PKM2 activator: -12%; VDR inh: inconclusive

How did Cc1cc(C)nc(NC(=O)/C=C/c2cccs2)c1 do in these assays?
KAT2A inh: 1%; GLS inhibitor: 22%; PLK1 PBD block: -3%; Mito fusion act: 5%; PKM2 activator: -9%; VDR inh: 2%

What do the screens show for `CC(C)C[C@@H](CC#N)N1CCN(Cc2ccccc2)CCC1=O`?
KAT2A inh: 0%; GLS inhibitor: -2%; PLK1 PBD block: -12%; Mito fusion act: 0%; PKM2 activator: 0%; VDR inh: -14%

What do the screens show for `CCOC(=O)c1c(NC(=O)C2CCCO2)sc2c1CCC2` (stereo not drawn)?
GLS inhibitor: -4%; PLK1 PBD block: -5%; Mito fusion act: 15%; PKM2 activator: -3%; VDR inh: -10%
